Only some compounds are listed: those with a hit (about 1.6% of all), similar ones and a draw of the others.
KCNQ2 enhance = potentiators of rat KCNQ2 potassium channel | Potassium voltage-gated channel subfamily KQT member 2 (Rattus norvegicus), O88943 | CHO-K1 KCNQ2, FluxOR thallium flux fluorescence; hits give high values | B-score at 10 µM | 0.54% of 310,000 active;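 active = fluorescence ratio B-score at least 3 SD of library B-scores, with initial fluorescence B-score within 3 of them, cut at about 5.3 in these data; same plate scores as AID 2156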;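 note: B-score of peak minus minimum over baseline fluorescence ratio after K+ and Tl+ stimulus; positive B-score means potentiation of KCNQ2 with more thallium influx and brighter signal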
KCNQ2 inh = rat KCNQ2 potassium channel inhibitors, primary screen, cell-based, CHO-K1, FluxOR thallium flux, B-score; 20 min; hits give low values; B-score at 10 µM; 1.1% of 310,000 active; AID 2156, 2009;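 active = fluorescence ratio B-score at most minus 3 library SDs, with starting brightness B-score within 2 library SDs, cut at about -5.5 in these data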
Kir21 conf inh = mouse Kir2.1 channel blockers, retest, confirmation, cell-based, FluxOR thallium flux, duplicate; Kir2.1-expressing cells, FluxOR thallium flux fluorescence; hits give low values; shares compounds with KCNQ2 enhance; 41% of 2,300 active; AID 2032, 2009; Tl flux remaining, % of negative control (hits give low values), % at 10 µM;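 active = Primary-screen hit whose thallium flux fell at least 3 control SD below untreated wells in both duplicates, with normal baseline fluorescence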;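 note: 0% = blank wells without stimulus and 100% = stimulated no-compound controls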
Target sequence (P35561 whole entry, looked up): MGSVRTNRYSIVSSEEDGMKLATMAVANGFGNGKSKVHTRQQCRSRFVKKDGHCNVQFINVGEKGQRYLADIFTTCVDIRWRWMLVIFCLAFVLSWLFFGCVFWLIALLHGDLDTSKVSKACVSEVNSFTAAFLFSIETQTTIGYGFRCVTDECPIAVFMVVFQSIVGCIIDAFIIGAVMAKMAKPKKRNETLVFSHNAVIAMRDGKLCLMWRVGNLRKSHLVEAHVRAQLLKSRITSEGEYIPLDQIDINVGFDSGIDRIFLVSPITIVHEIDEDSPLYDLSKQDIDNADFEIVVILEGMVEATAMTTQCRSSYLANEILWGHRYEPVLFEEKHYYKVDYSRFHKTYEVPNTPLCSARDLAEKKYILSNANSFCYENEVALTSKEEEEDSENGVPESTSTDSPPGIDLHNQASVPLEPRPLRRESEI
HEK293 ctr = counter-screen for Kir2.1 inhibitors: effect in parental HEK293 cells; shares compounds with KCNQ2 enhance; FluxOR thallium flux fluorescence; 0% = unstimulated blank wells; FluxOR signal as % of negative control (100 = no effect), % at 10 µM; 19% of 2,300 active; AID 2105;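 active = dye signal at least 3 control SD above or below untreated wells in both duplicates, raw fluorescence within 3, either direction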;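 note: percent is based on the flux ratio of peak minus minimum fluorescence over baseline F0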
CHO-K1 Tl ctr = nonspecific thallium flux increase in parental CHO-K1, confirmation, counter-screen for KCNQ2 potentiator project, cell-based, FluxOR thallium flux, duplicate | shares compounds with KCNQ2 enhance | parental CHO-K1 cells, FluxOR thallium flux fluorescence; zero = vehicle mean+3SD, 100% = vehicle-minus-blank window | activity increase over 3SD of controls, % at 10 µM | 43% of 1,200 active | AID 2282, 2010;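 active = signal rise of at least 3 SD above the untreated control mean, in both duplicate wells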;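 note: counter screen of KCNQ2 potentiator hits so any rise reflects channel-independent effects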
KCNQ1 pot spec = human KCNQ1 channel potentiation off-target, confirmation, selectivity assay for KCNQ2 potentiator project, cell-based, CHO, FluxOR thallium flux. shares compounds with KCNQ2 enhance. CHO KCNQ1 stable, FluxOR thallium flux fluorescence; beyond 3SD, as % of vehicle-control signal. activation over 3SD threshold, % at 10 µM. 28% of 1,200 active. AID 2283, 2010;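 active = fluorescence ratio rise of at least 3 SD of vehicle wells above their mean, in both replicate wells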;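 note: 0% = vehicle mean plus 3 SD and 100% = vehicle minus unstimulated blank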
KCNQ2 pot confirm = rat KCNQ2 channel potentiators, confirmation, cell-based, CHO, FluxOR thallium flux, duplicate | shares compounds with KCNQ2 enhance | AID 2287, 2010 | potentiation, less the hit threshold, % at 10 µM | CHO-KCNQ2 cells, FluxOR thallium flux fluorescence | 68% of 1,200 active;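 active = fluorescence ratio rising 3 SD or more over the vehicle control mean in both replicates, plus primary screen hit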;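 note: peak minus minimum thallium fluorescence divided by baseline after K/Tl stimulus; 0% = vehicle mean plus 3 SD and 100% = vehicle minus unstimulated blank difference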
Kir2-1 sel = mouse Kir2.1 channel activation off-target, confirmation, selectivity assay for KCNQ2 potentiator project, cell-based, HEK293, FluxOR thallium flux | shares compounds with KCNQ2 enhance | HEK293 Kir2.1, FluxOR thallium flux fluorescence | activity over 3SD threshold, % at 10 µM | 2% of 1,200 active | AID 2345, 2010;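 active = fluorescence ratio rise of at least 3 SD above the vehicle-control mean, seen in both replicates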;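 note: 0% = vehicle mean plus 3 SD and 100% = vehicle minus no-stimulus blank window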
KCNQ2 W236L MoA = potentiators of retigabine-insensitive KCNQ2 W236L, mechanism study for KCNQ2 potentiator project, cell-based, rat KCNQ2 W236L, CHO, automated patch clamp. current increase over 3SD of negative controls (%), hits give high values, % at 25 µM. automated patch clamp current. shares compounds with KCNQ2 enhance. 10% of 940 active;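 active = current increase at least 3 SD of the untreated controls above them in both duplicate recordings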
The depositor's hits bear a star; i = inactive; . = no result shown.

SMILES	KCNQ2 enhance	KCNQ2 inh	Kir21 conf inh	HEK293 ctr	others
COC(=O)C1=C(C)N(Cc2ccccc2)C(=NCc2ccc(OC)cc2)N[C@H]1c1cccc(F)c1	.	i	26%*	i
CCOC(=O)N1CCN(C(=O)c2ccc(CS(=O)(=O)c3ccccc3OC)o2)CC1	0.24	i	.	.
Cc1ccc(C(C)C)c(OCC(O)CN(C)Cc2ccccc2)c1 (centres undefined)	.	i	20%*	i
C[C@@H]1CC=C[C@H]2[C@H]1C(=O)N(Cc1ccccc1)[C@H]2c1ccc(C(F)(F)F)cc1	.	i	.	.
Nc1c(-c2ccccc2Cl)cnn1-c1cccc([N+](=O)[O-])c1	5.3*	i	i	127%*	CHO-K1 Tl ctr=-20;KCNQ1 pot spec=-33;KCNQ2 pot confirm=2.3*;Kir2-1 sel=-25;KCNQ2 W236L MoA=i
CN(C)c1ccc(CNCCC(Cc2ccccc2)c2ccco2)cc1 (centres undefined)	.	i	.	.
COC(=O)c1ccc(NC(=O)CSC2=Nc3ccccc3C3CC=NN23)cc1 (centres undefined)	.	i	.	.
Cc1nnc(NC(=O)C(C)Sc2nnc(-c3ccco3)n2C(C)C)s1 (centres undefined)	0.03	i	.	.
Cc1ccc(N=Nc2c(N)[nH]n3c(=O)cc(-c4ccccc4)nc23)cc1	4.3	i	.	.
Cc1cc(C)cc(N(CC(=O)NC2CCCC2)C(=O)CCC(=O)Nc2cc(C)ccn2)c1	.	i	.	.
CCCN(CCC)C(=S)NC(=O)c1ccc(Cl)cc1Cl	16*	i	i	394%*	CHO-K1 Tl ctr=-13;KCNQ1 pot spec=-3;KCNQ2 pot confirm=67*;Kir2-1 sel=-11;KCNQ2 W236L MoA=i
Cc1cccc(NC(=O)N2C3CCCC2CC(NC(=O)C(C)(C)C)C3)c1 (centres undefined)	.	i	.	.
c1cc(CN2CCCCC2)cc(OCCCNc2nc3ccccc3s2)c1	.	i	26%*	i
Cc1ccc2c(CN3CCCCC3C)cc(=O)oc2c1C (centres undefined)	24*	i	i	i	CHO-K1 Tl ctr=-3;KCNQ1 pot spec=-18;KCNQ2 pot confirm=-27;Kir2-1 sel=-32
Cc1ccc([N+](=O)[O-])cc1S(=O)(=O)NCC1COc2ccccc2O1 (centres undefined)	.	i	73%*	i
COc1ccccc1N=NC1=C(O)CC(C)(C)CC1=O	.	i	.	.
COc1ccc(C2OC(=O)CC2C(=O)NCc2ccc(Cl)cc2)cc1OC (centres undefined)	0.54	i	.	.
Nc1cc(=O)[nH]c(SCC(=O)c2ccc(O)cc2O)n1	.	i	.	.
Cn1cnc([N+](=O)[O-])c1S(=O)(=O)c1ccc(Cl)cc1	.	i	70%*	68%*
O=C(NN1CCOCC1)c1ccc(Cl)s1	1.8	i	.	.
C#C[C@]1(O)CCC2C3CCC4=CC(=O)CC[C@@H]4C3CC[C@@]21C (some centres undefined)	.	i	.	.
CCC(C(=O)NCCCN(CC)Cc1ccccc1)n1nc(C)c2sc3ccccc3c2c1=O (centres undefined)	.	i	47%*	64%*
CCCCCn1c2c(c(=N)c3ccccc31)CCC2	0.75	i	.	.
CCOc1ccccc1CNC(=O)c1ccc2c(c1)N(CC)CCS2	0.34	i	.	.
COc1ccccc1C(=O)N(CCN(C)C)c1nc2cc(C)cc(C)c2s1	.	i	.	.
SMILES	KCNQ2 enhance	KCNQ2 inh	Kir21 conf inh	HEK293 ctr	others
CC(C)C[C@@H](CO)N1CCN(Cc2cccc(C#N)c2)CCC1=O	.	i	.	.
O=C(CNC(=O)[C@@H]1Cc2ccccc2CN1)NCc1ccco1	0.28	i	.	.
S=c1[nH]nc(-c2cccs2)n1/N=C/c1c(Cl)cccc1Cl	7.4*	i	i	i	CHO-K1 Tl ctr=-4;KCNQ1 pot spec=-20;KCNQ2 pot confirm=7.3*;Kir2-1 sel=-38;KCNQ2 W236L MoA=i
Clc1ccc(COn2c(-c3ccc(Cl)cc3)nc3ccccc32)cc1	.	i	.	.
CN(c1ccc(OCC(=O)NCCc2ccccc2)cc1)S(=O)(=O)c1ccc(Cl)cc1	.	i	.	.
O=C(OCc1cccc([N+](=O)[O-])c1)c1ccncc1	6.6*	i	i	142%*	CHO-K1 Tl ctr=-5;KCNQ1 pot spec=-19;KCNQ2 pot confirm=1.0*;Kir2-1 sel=-33;KCNQ2 W236L MoA=i
Cc1ccc(C23CC4CC(CC(CN)(C4)C2)C3)cc1	.	i	39%*	i
CCCCCC(=O)NCc1c(C(F)(F)F)nn(C)c1N1CCOCC1	.	i	.	.
CCc1cc(-c2n[nH]c(=S)n2C(C)c2ccccc2)cs1 (centres undefined)	1.9	i	50%*	i
CCC(=O)Nc1c(C)cc(C)cc1Cl	1.2	i	.	.
COc1ccc(S(=O)(=O)N(C)CC(=O)NC2CCCCC2)cc1Cl	0.01	i	.	.
CN1/C(=C\C=C(/C#N)C(=O)Nc2ccc(Cl)cc2)C(C)(C)c2ccccc21	.	i	.	.
Cc1ccc(S(=O)(=O)N2CCN(Cc3csc(C)n3)CC2)cc1	.	i	.	.
O=C(NCc1cccs1)c1cc(-c2ccccc2)nc2ccccc12	0.3	i	.	.
CCOc1ccc(C(=O)N2CCSC2=S)cc1	0.03	i	.	.
Cc1ccc(C(C)C)c(OCCNCc2ccccc2)c1	1.1	i	16%*	i
COC(=O)c1ccc(COc2ccccc2/C=C(\C#N)C(=O)Nc2ccc(C)cc2C)cc1	.	i	.	.
CCOc1cc(N2CCOCC2)c(OCC)cc1NC(=O)CN1C(=O)NC(Cc2ccccc2)C1=O (centres undefined)	.	i	.	.
CCC(=O)c1ccc(OCCn2cnc3ccccc32)cc1	0.46	i	.	.
COc1ccc(N(C)C(=O)c2cc3c(s2)-c2c(C)cccc2OC3)c(OC)c1	.	i	.	.
CC(C)Oc1ccccc1/C=N/n1nnnc1N	.	i	.	.
COc1ccccc1/C=C/CN1CCCC(CO)(Cc2cccc(Cl)c2)C1 (centres undefined)	.	i	.	.
COC(=O)c1cccc(OCC(O)Cn2ccnc2)c1 (centres undefined)	.	i	.	.

High-throughput results from PubChem BioAssay.
